The source made the active and inactive calls.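 The calls were made as follows: active = cell killing, with a fitted half-maximal concentration at or below twice the top valid dose tested; inconclusive = flat curve losing 30 to 70% signal, or unreliable fit; inactive = effect in the rising direction, plus the rest.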
experiment: A549 cell cytotoxicity, dose response, cytotoxicity control, CellTiter-Glo luminescence, 72 h, dry powder (AID 1053193); conditions: A549 viability, CellTiter-Glo ATP luminescence; series mostly up to 50 µM; activity change, negative = cytotoxicity: at the top concentration

SMILES	activity change, negative = cytotoxicity
Cc1ccc(CSc2nc3[nH]ncc3c(=O)[nH]2)cc1	-17.7% (inactive)
Cc1cc(C)c(S(=O)(=O)NCCn2c(C)cc3ccccc32)c(C)c1	-0.395% (inactive)
Cc1cc2cc(CNC(=O)Nc3ccc(Cl)c(Cl)c3)ccc2n1C	-11.5% (inactive)
Cc1cccc(NC(=O)NCc2ccc3c(c2)cc(C)n3C)c1	-12.5% (inactive)
O=C(O)C1CCN(c2nc(-c3ccccc3)c3cc(Br)ccc3n2)CC1	-2.6% (inactive)
CCc1cccc2c1NC1(CCCC1)CC2C (stereo not given)	-3.12% (inactive)
CNc1ccccc1C(C)(C)c1cc(-c2cccc(OC)c2)no1	-0.576% (inactive)
COc1cc(CC2C(=O)Nc3ccccc32)cc(C)c1O (stereo not given)	-4.45% (inactive)
CCc1ccc(-n2c(=S)sc3c(=O)n(-c4ccccc4C)c(SCC(=O)O)nc32)cc1	-11.7% (inactive)
O=C(c1c(F)cccc1F)N(Cc1ccccc1)Cc1ccccc1	-6.22% (inactive)
Cc1ccc(S(=O)(=O)NCc2ccc3c(c2)cc(C)n3C)cc1	-4.57% (inactive)
Cc1cc2cc(CNC(=O)Nc3cccc(Cl)c3)ccc2n1C	-10.6% (inactive)
OCc1ccc(-c2nn(Cc3ccccc3)c3ccccc23)o1	-2.1% (inactive)
COc1ccc(Nc2ccccc2N)cc1	-1.42% (inactive)
Cc1cc2ccccc2n1CCNC(=O)COc1ccc2ccccc2c1	-0.685% (inactive)

From PubChem BioAssay AID1053193 (Broad Institute, 2014)
